Only a selection was taken, and hits are over-represented in it overall.
KDM5B inh: KDM5B demethylase inhibition | Q9UGL1 | KDM5B demethylase, FDH-coupled NADH fluorescence (FDH is formaldehyde dehydrogenase) | Potency, µM (doses to about 57.7 µM), hits mostly inhibitors | 220,000 tested, 2.6% active; active = well fitted inhibition curve with a large enough effect; also: 0% is about no effect; nearly all actives have a fitted effect of over 70% in size
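KDM5BΔAP (200 nM final) in 50 mM HEPES pH 7.5, 0.01% Tween-20 was preincubated 10 min at RT with compound over a concentration range. Substrate mix (H3K4me3 12.5 µM, α-KG 25 µM, Fe²⁺, ascorbate, NAD⁺, FDH) was added, and NADH fluorescence change over 30 min gave dose-response curves.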
* hit, by the source's call; i = inactive. Potency is read from the fitted curve at half-maximal effect.

SMILES	KDM5B inh
Cc1ccccc1C(=O)NC(NC(=O)c1ccccc1C)c1ccc(Br)cc1	i
Cc1cc(=O)n(CC(=O)Nc2ccccc2C)c(N2CCc3ccccc3C2)n1	i
Cc1ccc(Cn2cc(C(=O)NCCCc3[nH]nc(N)c3C#N)c(-c3ccc(C)cc3)n2)cc1	i
Cc1ccc(OCc2nc(C#N)c(NCCN3CCOCC3)o2)cc1	i
CC(=O)N1CCN(c2cc(-c3noc([C@@H]4CCCN4Cc4ccc(CO)o4)n3)ccn2)CC1	28.2µM*
Cc1ccc(-c2cc(C(=O)Oc3ccc(Br)cc3)no2)cc1	i
Cc1ccccc1-c1nccc2c(=O)cc(N(C)C3CCOCC3)oc12	i
COC(=O)c1c(NC(=O)c2ccncc2)sc(C(=O)Nc2ccccc2)c1C	i
Cc1cc(C)c(C(=O)O)c(N2CCC3(CC2)C(C(=O)O)CC(=O)N3C)n1 (centres undefined)	i
C[S+](=O)([O-])N1CCCCC1c1nnc2n1CCNC2 (centres undefined)	i
CCn1cnnc1CC1CCN(C(=O)c2cnn3c(C)c(Cc4ccccc4Cl)c(C)nc23)CC1	28.2µM*
COCC(C)Nc1nccc(C2(c3ccccc3Cl)CCNCC2)n1 (centres undefined)	22.4µM*
COc1ccccc1CNC(=O)c1csc(NCc2ccccc2)n1	i
Cc1cc(C(=O)NCC2CC2)c2c(C3CCNC3)noc2n1 (centres undefined)	i
Cc1ccc(CN2CCCCCNC(=O)CC2c2ccccc2)o1 (centres undefined)	28.2µM*
Cc1ccccc1C(=O)N1CCc2c(nc3cc[nH]n3c2=O)C1	28.2µM*
O=C(O)CCn1cc(C(C(=O)O)N2CCN(Cc3cccnc3)CC2)c2ccc(F)cc21 (centres undefined)	i
Cc1csc(/C(C#N)=C\c2cccc3c2OCCCO3)n1	i
NC1CCc2nn(CC(=O)NCCOc3ccccc3)c(=O)n2CC1 (centres undefined)	i
COCCNc1ncc(-c2cccc(N[S+](C)(=O)[O-])c2)c2c1OCC2	35.5µM*
C=C(C)CC(NC(C)=O)(C(=O)OCC)C(=O)OCC	i
CCC1CN(C(=O)c2ccc3nc[nH]c3c2)CCC(=O)N1Cc1ccccc1 (centres undefined)	i
Cc1ccc(-c2ccc3nnc(CNC(=O)c4cc(F)ccc4F)n3n2)cc1	25.1µM*
N#Cc1cccc(C(=O)NCc2nnc3ccc(-c4ccc(F)cc4)nn23)c1	28.2µM*
O=C(CCCc1nc2ccccc2s1)NC1CCCCCCC1	i
SMILES	KDM5B inh
CCOC(=O)C1CCN(C(=O)CSc2nnc(-c3ccc(C)cc3)n2N)CC1	i
Cc1ccc2nc(C(=O)N(C)Cc3cc(-c4cccnc4)no3)cn2c1	i
COc1ccc([C@H]2C[C@@H](O)[C@@H](O)[C@@H]2NCc2cnc3ccccc3c2)cc1	i
O=C(Cc1c[nH]c2ccccc12)NCC1(N2CCCCC2)CCCCC1	i
Cc1nc2scc(CC(=O)NCCC(C)C)n2c(=O)c1-c1cc(C)n(-c2ccc(F)cc2)n1	28.2µM*
CN(C)C(=O)Cc1c[nH]c2ncc(-c3cccnc3)cc12	i
COCCNC(=O)C1CCCN(C(=O)c2cc3ccccc3[nH]2)C1 (centres undefined)	i
Cc1ccc(-c2noc(COc3ccccc3C(=O)N3CCN(C(C)C)CC3)n2)cc1	i
C=CCOc1ccc(CNC2CC2)cc1	i
COc1ccc(C(=O)/C=C/c2ccccc2OC(F)F)c(OC)c1	i
COc1ccc(-c2onc(C)c2C(=O)NCCCCc2ccccc2)cc1	i
CNC(=O)c1cc(-c2cccnc2)cc2c1OCCN2Cc1cccnc1	i
COc1cccc(-c2cc3c(=O)n(CCNC(=O)C4CCCCC4)ccn3n2)c1	i
CSCCNC(=O)c1nc2sccn2c1Br	i
CCOc1ccc(NC(=O)c2cc(C)nc3ccccc23)cc1OC	i
Cc1ccccc1NS(=O)(=O)c1ccc(C(=O)NCc2cccnc2)cc1	i
CCc1nc2ccccc2c(C(=O)OCC(=O)N(C(C)C)C(C)C)c1C	i
CC1CCC(NC(=O)c2cc3n(n2)CC(c2ccc(Cl)cc2)OC3)CC1 (centres undefined)	i
CC1=C[C@@H](CN2CCN(c3ccc(F)cc3)CC2)[C@H](C(C)C)C[C@H]1Cc1nnc(-c2cncn2C)o1	i
CC(C)(C)c1ccc(C(=O)Nc2c(N3CCCC3)c3ccccc3oc2=O)cc1	i
O=C(Nc1ccccc1C(F)(F)F)Nc1c(NC2CCCC2)c2ccccc2oc1=O	i
CCNC(=O)N1CCc2c(c(-c3nncn3-c3ccccc3)nn2C)C1	i
O=C(NCCc1ccc(Cl)cc1)c1nc(-c2ccsc2)c2ccccn12	22.4µM*
Cn1c(=O)c2c(nc(CN3CCN(c4ccc(F)cc4)CC3)n2Cc2ccc(F)cc2)n(C)c1=O	i
COc1ccc(C(=O)NCC(=O)N2CCN(c3ccccn3)CC2)c(C)c1	22.4µM*
SMILES	KDM5B inh
Cc1ccc(C(=O)NCC(C)C)cc1C	i
CC1=C(c2ccc(C)c(C)c2)S(=O)(=O)N(CC(=O)NCc2ccc3c(c2)OCO3)C1=O	i
Cc1ccc(C(CC(=O)N2CCc3ccccc3C2)c2cn(C)c3ccccc23)cc1 (centres undefined)	17.8µM*
Cc1ccc(NS(=O)(=O)c2ccc3c(c2)-c2oncc2CO3)cc1C	i
COCCN(C)C[C@@H]1CN(C(=O)c2ccc(-c3ccco3)cc2)C[C@@H]1CO	31.6µM*
COc1ccc(C(C(=O)Nc2ccc3c(c2)OCCO3)N(C)C(=O)Cc2cccs2)cc1 (centres undefined)	i
CNC(=O)NC(=O)CN(CC(C)O)c1ccccc1 (centres undefined)	i
Cc1ccc(-c2ccc3nnc(CNC(=O)c4cccc(N(C)C)c4)n3n2)cc1C	i
O[C@@H]1[C@@H](Cn2cc(-c3cccnc3)nn2)C[C@@H](NCc2ccc(F)cc2)[C@@H]1O	i
CCN(CC)c1ccc(NC(=O)c2ccc3ccccc3n2)cc1	i
CCOC(=O)c1ccccc1NC(=O)Cn1c(N(C)Cc2ccccc2)nc(C)cc1=O	15.8µM*
Cc1ccc(-c2ccc3nnc(CNC(=O)c4cccc(N(C)C)c4)n3n2)cc1	i
O=C(c1ccc(Cl)cc1)c1ccccc1C(=O)N1CCN(C(=O)CC2CCCC2)CC1	i
COCCN1C(=O)c2ccccc2C(C(=O)NCCc2c[nH]c3ccccc23)C12CCCC2 (centres undefined)	22.4µM*
Cc1cc(=O)n2[nH]c(CN(C(=O)c3ccc(F)cc3)c3ccc(Cl)cc3)nc2n1	i
Brc1ccc(-c2ccnc3nc(-c4cccs4)nn23)cc1	7.94µM*
CC(=O)c1ccc(N2CCN(C(=O)c3csc(-c4ccc(C(C)C)cc4)n3)CC2)cc1	i
CC(C)Cc1nc2nccc(-c3ccc4c(c3)OCCCO4)n2n1	28.2µM*
COc1ccc(-c2[nH]nc3ncc(C(=O)NCc4ccc(F)cc4)nc23)c(C)c1	i
CCN1CCC2(CC1)N=C(SCC(=O)Nc1ccc(F)c(Cl)c1)C(c1ccccc1)=N2	i
Cc1nc(CN2CCN(C(=O)NCc3ccccn3)CC2)cs1	i
CN(C)CCCC(=O)N1Cc2ccccc2CC2(CCCCN2CC2CCNCC2)C1 (centres undefined)	i
C=CCOc1cc(C)c2c(c1C)[C@H](O)C([C@H](C)C(=O)N(C)Cc1ccccc1)CC2 (some centres undefined)	35.5µM*
O=C(NCCc1ccccc1)c1nc(-c2ccc(Cl)cc2)n2c1CCCCC2	i
